# Test results reported in PubChem BioAssay (Tox21).
# Records with an inconclusive call do not appear. Unmarked numbers belong to inactive results. Calls come from the whole dose curve.
# Target: D(2) dopamine receptor (Homo sapiens) (UniProt P14416)
# Assay: Dopamine D2 receptor (DRD2) small molecule agonists, cell-based qHTS assay (AID 1963594); note: nearly all actives have a fitted effect of over 35% in size
# Conditions: HEK293-DRD2 cAMP HTRF, agonist mode, 30 min; series mostly up to 92.4 µM; activation: at the top concentration
# From the text: National Center for Advancing Translational Sciences [NCATS]
# Division of Preclinical Innovation [DPI]
# U.S. Environmental Protection Agency [EPA]
# National Institutes of Environmental Health Sciences [NIEHS]
# National Toxicology Program [NTP]
# U.S. Food and Drug Administration [FDA]
# DRD2 is the D2 subtype of the dopamine receptor, which is coupled to Gi subtype of G protein-coupled receptor. This G protein-coupled receptor inhibits adenylyl cyclase activity. The DRD2-HEK293 cell line stably expressing D2 dopamine receptor can be used for screening agonists and antagonists of interactions between D2 and its ligands. The Hek293-DRD2 cAMP assay is based on HTRF technology. It measures changes of cAMP accumulation in response to Gi coupled GPCR activation or inhibition.
# Tox21 Assay Protocol Summary:
# DRD2-Hek293 cells were dispensed at 600 cells/3uL/well in 1536-well white plates using a Multidrop Dispenser. After the assay plates were incubated at a 37 C/5% CO2 incubator for 24 h, 1 uL of Ro20-1724 at final concentration of 0.1 mM was transferred to the assay plate by a Flying Reagent Dispenser. Following Ro20-1724 addition, 23 nL of compound dissolved in DMSO, positive controls or DMSO only was added to the assay plates via Wako pintool station. The assay plates were incubated at room temperature for 10 min. Next, 1 uL of NKH477 at 200nM was added into the plates. After the assay plates were incubated at room temperature for an additional 30 min, 2.5 ul/well of cAMP-d2 and 2.5 ul/well of anti-cAMP-cryptate were added respectively into the assay plates using a Flying Reagent Dispenser. The plates were incubated at room temperature for 1 h. The fluorescence intensity in the plates was measured at 340 nm excitation and 665 & 620 nm emission by an Envision plate reader.
# % is set by controls: 0 for no effect and ±100 for the full control effect.
# Chain of D(2) dopamine receptor (Homo sapiens) (P14416 whole entry, looked up): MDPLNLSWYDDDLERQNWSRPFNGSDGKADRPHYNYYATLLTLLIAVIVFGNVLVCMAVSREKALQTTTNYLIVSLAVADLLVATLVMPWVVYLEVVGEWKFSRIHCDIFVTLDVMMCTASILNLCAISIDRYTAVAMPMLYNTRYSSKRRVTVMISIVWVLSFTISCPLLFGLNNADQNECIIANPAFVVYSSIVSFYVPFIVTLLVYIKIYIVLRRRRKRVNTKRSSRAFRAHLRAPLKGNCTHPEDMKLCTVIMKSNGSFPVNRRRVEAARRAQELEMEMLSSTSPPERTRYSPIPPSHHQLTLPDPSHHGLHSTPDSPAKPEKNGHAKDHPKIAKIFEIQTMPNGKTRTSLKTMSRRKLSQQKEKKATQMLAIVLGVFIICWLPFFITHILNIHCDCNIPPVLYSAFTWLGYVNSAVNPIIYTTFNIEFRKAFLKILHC
row,SMILES,activation
1,C[C@@H](O)C(=O)O,-0.57%
2,C=CCOc1ccccc1OCC(O)CNC(C)C (stereo not given),0.269% [at 42.5 µM]
3,CCCCOC(=O)c1ccccc1,17.1%
4,O=C(C(=O)c1ccc(Br)cc1)c1ccc(Br)cc1,-0.026% [at 19 µM]
5,NC(=O)Nc1nc2ccccc2[nH]1,2.18%
6,CCC(C)COC(C)=O (stereo not given),2.04%
7,COCCOC,-0.767%
8,CC(C)NC(=O)NC(C)C,5.82%
9,Cc1ccc(Cl)c(Nc2ccccc2C(=O)O)c1Cl,3.62% [at 42.5 µM]
10,CNCC[C@@H](Oc1ccccc1C)c1ccccc1,-6.57% [at 42.5 µM]
11,O=C(NS(=O)(=O)/C=C/c1cccs1)c1ccc(F)cc1Br,2.46%
12,CCn1nc(C(=O)O)c(=O)c2cc3c(cc21)OCO3,13.3% [at 42.5 µM]
13,CC(C)(C)C(O)/C=C/c1ccc2c(c1)OCO2 (stereo not given),-25.4% [at 42.5 µM]
14,CC(C)(C)c1ccc(OCC2CO2)cc1 (stereo not given),4.41%
15,C[C@H](NC(CCc1ccccc1)C(=O)O)C(=O)N1CCC[C@H]1C(=O)O (stereo not given in full),-4.35% [at 42.5 µM]
16,O=C(Nc1cccc(Cl)c1)OCC#CCCl,2.47%
17,NCCCOCCOCCOCCCN,-11.4%
18,O=C=NCC1CCCC(CN=C=O)C1 (stereo not given),-3.99%
19,c1ccc2sc(SN3CCOCC3)nc2c1,-16.2% [at 42.5 µM]
20,CCCCCCCCCCCCCCCCCC[N+](C)(C)C,4.76%

row,SMILES,activation
1,CCC(CC)CO,-0.504%
2,O=C(O)[C@H](O)c1ccccc1,-0.405% [at 42.5 µM]
3,CN1CCN2c3ccccc3Cc3ccccc3C2C1 (stereo not given),-10.5% [at 42.5 µM]
4,COc1cc(C)cc(O)c1,-4.86%
5,Cc1ccc(Br)cc1,-1.41%
6,CC(C)OC(=O)OCOP(=O)(CO[C@H](C)Cn1cnc2c(N)ncnc21)OCOC(=O)OC(C)C,-1.86% [at 42.5 µM]
7,Cc1ccccc1N=C(N)Nc1ccccc1C,-4.39%
8,CC1CCN(CCCC(=O)c2ccc(F)cc2)CC1,-9.51% [at 42.5 µM]
9,CCCCO,-2.18%
10,COC1=C(OC)C(=O)C(CCCCCCCCCCO)=C(C)C1=O,1.37% [at 42.5 µM]
11,CCCCN1C[C@H](O)[C@@H](O)[C@H](O)[C@H]1CO,-5.28% [at 42.5 µM]
12,COc1ccc(C(=O)/C(Br)=C\C(=O)O)cc1,-9.97%
13,Cc1c(Nc2ncccc2C(=O)O)cccc1C(F)(F)F,-23.1% [at 42.5 µM]
14,CC(C)OC(=O)c1cc(C(=O)OC(C)C)cc([N+](=O)[O-])c1,-22.7%
15,Cn1cnc2c(=O)[nH]c(N)nc21,-2.03%
16,C=C1CC[C@H]2C[C@@H]1C2(C)C,-8.04%
17,Cc1ccc(O)c(O)c1,3.23%
18,Cc1oc(-c2ccccc2)nc1CCOc1cccc2c1ccn2CCC(=O)O,19.7%
19,Nc1ccc(N=Nc2ccc(N)cc2)cc1,-0.0405% [at 42.5 µM]
20,CC/C=C\C/C=C\C/C=C\CCCCCCCC(=O)OCC,-1.57%
